# Screening results as filed in PubChem BioAssay.
# In the library only some 6.3% were active in any assay of this set; here they are far more common.
# Gal4-VP16 FLuc – inhibits Gal4-VP16 luciferase reporter, ROR gamma counter-screen | Drosophila S2 Gal4-VP16 UAS-luciferase, luminescence, 20 h | hit rate 3.5% among 310,000 | Potency, µM (series often up to 53.6 µM), hits mostly inhibitors;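 note: Gal4-VP16 expression switched on by copper sulfate through the metallothionein promoter; nearly all actives have a fitted effect of over 50% in size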
# HepG2 tox – counter-screen for TGF-b inhibitors: cytotoxicity in HepG2 cells. HepG2 CAGA-GFP viability, ATP luminescence, 18 h. Potency, µM (series often up to 46.1 µM), actives largely listed as cytotoxic. hit rate 0.76% among 410,000. AID 588856
#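 HepG2 CAGA-GFP cells (1000/well, DMEM with 1% FBS) received compound, then TGF-beta at 500 pg/mL final, and were incubated 18 hours at 37 degrees C. Viability was read by CellTiter-Glo luminescence. Media-only wells were set as complete cell-killing and DMSO as no toxicity.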
# ATXN viability – viability counter-screen for ATXN expression inhibitors; S2 cells (HEK-293 line with an ATXN2-luciferase reporter) viability, CellTiter-Fluor protease fluorescence, 24 h; Potency, µM (top dose mostly 56.7 µM), usual class: cytotoxic; hit rate 0.49% among 400,000; AID 651635; note: nearly all actives have a fitted effect of over 40% in size
# ATXN2 expr inh – ATXN2 expression inhibition. Potency, µM (doses to about 57 µM), actives largely listed as inhibitors. hit rate 0.72% among 360,000. HEK-293 ATXN2-luciferase reporter, luminescence, 24 h; note: nearly all actives have a fitted effect of over 55% in size
#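 qHTS (up to 57 uM final) was run with 24 h compound exposure of reporter cells at 37 °C. Each well was multiplexed: SteadyGlo luminescence measured ATXN2-luciferase expression after a fluorogenic Gly-Phe-AFC viability readout (25 uM final).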
# RORgamma inh – blocks mouse ROR gamma transcriptional activity. Drosophila S2 Gal4-RORgamma UAS-luciferase reporter, 20 h. Potency, µM (titrated, usually from 53.6 µM), usual class: inhibitors. hit rate 5.4% among 310,000. AID 2551; note: nearly all actives have a fitted effect of over 60% in size
# Target sequence (P51450 whole entry, looked up, the tested form may be a part): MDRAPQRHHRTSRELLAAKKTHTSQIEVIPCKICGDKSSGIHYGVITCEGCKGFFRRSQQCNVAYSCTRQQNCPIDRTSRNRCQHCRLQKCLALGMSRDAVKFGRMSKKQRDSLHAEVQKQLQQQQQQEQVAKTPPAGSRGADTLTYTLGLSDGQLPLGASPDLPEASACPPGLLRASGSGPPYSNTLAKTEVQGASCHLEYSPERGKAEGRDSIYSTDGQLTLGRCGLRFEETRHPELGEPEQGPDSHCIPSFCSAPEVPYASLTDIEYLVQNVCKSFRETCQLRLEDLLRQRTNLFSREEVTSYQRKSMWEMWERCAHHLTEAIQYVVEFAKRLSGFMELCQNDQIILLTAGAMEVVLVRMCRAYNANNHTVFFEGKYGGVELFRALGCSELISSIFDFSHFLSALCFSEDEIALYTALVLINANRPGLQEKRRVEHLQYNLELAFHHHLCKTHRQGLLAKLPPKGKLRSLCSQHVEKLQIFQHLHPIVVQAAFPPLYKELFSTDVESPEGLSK
#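 Stable Schneider cell line, Gal4 DNA-binding domain fused to ROR gamma, UAS-luciferase. Cmpd 1 hr RT → CuSO4 700 uM final → 20 hr RT → luciferase reagent 10 min → luminescence.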
# TGFb inhibitor – inhibitors of TGF-b signaling; HepG2 CAGA-GFP TGF-b/SMAD3 reporter, GFP fluorescence, 18 h; TGF-beta stimulated, 500 pg/mL final; Potency, µM (top dose mostly 46.1 µM), hits mostly inhibitors; hit rate 1.2% among 410,000; note: nearly all actives have a fitted effect of over 65% in size
#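 GFP signal (ex488/em500-530) from TGF-beta-stimulated HEPG2 CAGA-GFP cells, 500 pg/mL final, 18 h at 37 degrees C in DMEM plus 1% FBS, normalized to unstimulated and DMSO-stimulated controls.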
# Numbers stand for hits; 0 = inactive; ? = inconclusive; - = no result shown; ! = repeats disagree; [ ] = another dose, or the depositor's remark. Calls come from the whole dose curve; as a rule, active = well fitted curve in the direction sought with a large enough effect; inconclusive = small, poorly fitted or top-dose-only effect, or another doubt; inactive = no such curve, though single readings can be large; an effect the other way counts as inactive or inconclusive.
SMILES,Gal4-VP16 FLuc,HepG2 tox,ATXN viability,ATXN2 expr inh,RORgamma inh,TGFb inhibitor
CCOc1cc(/C=N/NC(=O)Cc2ccc(C(F)(F)F)cc2[N+](=O)[O-])ccc1O,0,0,0,0,0[10 µM],0
NC(=O)COc1ccc(C(=O)/C=C2/C(=O)Nc3ccccc32)cc1,?,0,0,0,7.9µM,?
COc1cc2ncnc(N3CCN(C(=O)Nc4ccc(Oc5ccccc5)cc4)CC3)c2cc1OC,-,0,-,-,-,10µM
COCCNc1nc2c(c(=O)n(C)c(=O)n2C)n1Cc1cccc(C)c1,10µM,0,?,0,?,0
C=C(CN(C)C)C(=O)c1ccc(OC2OC(COC(C)=O)C(OC(C)=O)C(OC(C)=O)C2OC(C)=O)cc1 (configuration not stated),-,0,9.5µM,?,-,?
COc1ccc(C/C(C)=N/NC(=S)Nc2ccccc2)cc1,?,0,-,-,20µM,?
COc1ccc2oc(=Nc3ccc(C(=O)O)cc3)c(C(=O)NCc3ccco3)cc2c1,0,0,?,-,0,0
Cc1cccc(C)c1OCC(=O)N[C@@H](Cc1ccccc1)[C@@H](O)C[C@H](Cc1ccccc1)NC(=O)[C@H](C(C)C)N1CCCNC1=O,0,0,32µM,?,?,13µM
O=C(NN=C1CCN(Cc2ccccc2)CC1)c1ccccc1,0,0,0,0,0,0
COc1ccc(-c2csc(C(NC(C)=O)c3cccc(F)c3)n2)cn1 (configuration not stated),-,0,0,0,-,0
O=[N+]([O-])c1ccc(C=Nc2ccc(Cl)c([N+](=O)[O-])c2)s1,0[10 µM],-,-,-,?,-
CCC(C)(C)c1ccc(OCCCC[n+]2cccc(C)c2)c(C(C)(C)CC)c1,12.6µM,0,?,?,?,10µM
CCOC(=O)/C(C#N)=N/Nc1ccc(S(=O)(=O)N2CCc3ccccc32)cc1,0,0,0,0,?,11.2µM
CCOC(=O)c1c(NC(=O)c2nc(SC)ncc2Cl)sc(C)c1C,-,0,0,0,-,0
CCNC(=S)NNC(=O)c1cc(-c2ccc(OC)cc2)nc2ccccc12,3.55µM,7.94µM,0,0,1.41µM,0
C=CCn1c(C)cc(C(=O)CN2C(=O)c3ccccc3S2(=O)=O)c1C,-,0,0,?,-,0
O=C(N/N=C/c1ccc([N+](=O)[O-])o1)c1sc2ccccc2c1Cl,3.2µM,0,32µM,-,2.5µM,?
CC(C)NC(=O)C1CCN(c2nc3ccccc3nc2C(F)(F)F)CC1,-,0,0,0,-,0
Cc1ccc(/C=C/C(=O)c2ccccc2)cc1,0,-,0,0,0,?
Cc1ccc(S(=O)(=O)N2CCOCC2)cc1NC(=O)CSCc1c(C)noc1C,-,0,0,0,-,0
CC1=C(N2CCOCC2)CCC1=O,-,0,0,0,-,0
COCCNC(=O)c1[nH]c(C(F)(F)F)nc1-c1ccccc1,-,0,0,0,-,0
Nc1nc2c(nc(N3CCOCC3)n2COCCO)c(=O)[nH]1,-,0,-,-,-,0
COc1ccc(C2/C=C\CN(C(=O)C3CC3)C(C)C(=O)N2Cc2ccc(F)cc2)cc1 (configuration not stated),0,0,-,-,0,?
Cc1ccccc1NC(=S)NC(=O)COc1ccccc1C,?,0,0,0,13µM,0
SMILES,Gal4-VP16 FLuc,HepG2 tox,ATXN viability,ATXN2 expr inh,RORgamma inh,TGFb inhibitor
COc1ccccc1-c1cc(C(F)(F)F)nc(S(=O)(=O)CCCC(=O)Nc2ccc(F)c(Cl)c2)n1,-,0,0,0,-,0
COC(=O)C1=C(C)N(Cc2ccccc2)C(=S)N[C@H]1c1cccc(C(F)(F)F)c1,10µM,0,?,0,3.5µM,?
NC(CCc1ccccc1)c1csc(Nc2ccc(C(=O)NCCO)cc2)n1 (configuration not stated),-,0,0,0,-,0
S=C(NCCCc1ccccc1)Nc1ccc(Cl)cc1,5.01µM,0,?,0,4.47µM,?
C=C(C)C1CC=C(C)/C(=N/NC(=O)c2ccc(NC(=O)c3cccc(C)c3)cc2)C1 (configuration not stated),0,0,0,0,0,0
CC1CCCCC1NC(=O)CCCn1c(=S)[nH]c2ccsc2c1=O (configuration not stated),?,0,0,0,17.8µM,0
